Assay outcomes: PubChem BioAssay, several laboratories
The list is not random: actives were taken first. Their share in the collection is about 2.5%.
SDO1 yeast rescue: growth rescue of sdo1-depleted yeast, primary screen, S. cerevisiae, bone marrow failure model | S. cerevisiae sdo1-depleted JHY4D growth rescue, OD600 30 h; active compounds read high; pdr5 snq2 efflux-pump mutant strain | z-score at 10 µM | 140,000 compounds, 0.21% hits | AID 817, 2007;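 active = z-score above 3 at both the 24 hr and the 30 hr optical density reads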;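 also: z-score against mean and SD of all compound wells on the same plate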
sEH act: soluble epoxide hydrolase activators, primary screen, biochemical, human sEH; Bifunctional epoxide hydrolase 2 (Homo sapiens), P34913; 91,000 compounds, 0.04% hits; activation, % at 2 µM; purified human sEH enzymatic activity, activator screen; in the data active = activation above about 37%
Target sequence (P34913 whole entry, looked up): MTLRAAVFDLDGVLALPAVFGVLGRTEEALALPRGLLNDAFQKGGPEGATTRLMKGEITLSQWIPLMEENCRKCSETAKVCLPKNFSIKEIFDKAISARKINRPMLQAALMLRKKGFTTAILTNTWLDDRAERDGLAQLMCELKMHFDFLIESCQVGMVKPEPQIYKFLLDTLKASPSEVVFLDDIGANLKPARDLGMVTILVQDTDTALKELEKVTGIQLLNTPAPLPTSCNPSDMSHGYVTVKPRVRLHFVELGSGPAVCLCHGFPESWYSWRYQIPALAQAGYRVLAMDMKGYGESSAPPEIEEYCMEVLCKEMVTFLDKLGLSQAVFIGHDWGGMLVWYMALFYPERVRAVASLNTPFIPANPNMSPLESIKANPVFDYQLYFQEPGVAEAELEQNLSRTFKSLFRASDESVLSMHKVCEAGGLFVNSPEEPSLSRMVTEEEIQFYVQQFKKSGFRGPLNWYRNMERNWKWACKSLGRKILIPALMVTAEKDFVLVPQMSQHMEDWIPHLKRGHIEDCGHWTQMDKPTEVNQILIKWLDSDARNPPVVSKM
sEH inhibitor: soluble epoxide hydrolase inhibitors, primary screen, biochemical, human sEH; Bifunctional epoxide hydrolase 2 (Homo sapiens), P34913; recombinant human sEH enzymatic activity assay; inhibition, % at 2 µM; 91,000 compounds, 0.34% hits; AID 707, 2007; in the data active = inhibition above about 80%
MRP reversal: reversal of MRP1-mediated doxorubicin resistance, primary screen, H69AR cells, doxorubicin co-treatment. H69AR cells + 2 uM doxorubicin, CellTiter-Glo, 72 h. differential viability (reversal), % at 10 µM. 85,000 compounds, 0.04% hits;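 active = viability drop by adding the cancer drug above about 55%, with treated viability meeting a 40% cutoff, limit read from the data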;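 also: viability without doxorubicin minus viability with 2 µM doxorubicin for each compound; larger differential means the compound sensitizes cells more to doxorubicin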
Measles CPE: compounds protecting cells from measles virus cytopathic effect, primary screen, measles RdRp inhibitor project, single point, MLSMR library, absorbance; Measles virus-infected cells, CPE protection; protection (pct of control), % at 4 µM; 140,000 compounds, 1.5% hits; in the data active = protection mostly above about 24%, no sharp cut-off; inactive = mostly below about 26%
MRP-1 activ: H69AR viability gain despite doxorubicin, primary screen, MRP-1 activator project, H69AR cells, CellTiter-Glo; 140,000 compounds, 0.61% hits; viability rescue; AID 799, 2007; viability increase, % at 10 µM;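 active = viability gain under doxorubicin at or above a set limit, the compound median plus 3 SD, cut at about 4.7% in these data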;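 also: MRP-1 overexpressing cells given doxorubicin 25 µM after compound pretreatment; 18-22 h compound pretreatment then 72 h with doxorubicin before readout; 0% = doxorubicin-only wells and 100% = vehicle-treated cells without doxorubicin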
Numbers without * were called inactive; nt = no result shown.

SMILES | SDO1 yeast rescue | sEH act | sEH inhibitor | MRP reversal | Measles CPE | MRP-1 activ
CCOC(=O)c1c(NC(=O)Nc2ccc(Cl)cc2)sc(C)c1C | -0.11 | -8 | 12 | 11 | 3 | -4
O=C(CN1CCN(Cc2ccc(Cl)cc2)CC1)N/N=C/c1c[nH]c2ccccc12 | 1.6 | nt | nt | nt | 13 | -3
N#CC1=C2C=Cc3ccccc3N2CCCC1=O | 0.88 | nt | nt | 1 | 26 | 7.3*
Cc1cc(C(=O)NCC(c2ccco2)N(C)C)no1 (stereo not given) | -0.01 | -13 | 13 | nt | 66* | -2
CCCNc1ncnc2nc[nH]c12 | 1.2 | nt | nt | -2 | 40* | -1
CNC(=O)OCc1cccc(COC(=O)NC)n1 | 0.48 | -12 | 12 | 0 | 46* | -2
CC[n+]1c(-c2ccccc2)csc1Nc1c(C)n(C)n(-c2ccccc2)c1=O | -0.1 | nt | nt | nt | 6 | -1
COc1ccc(NC(=O)CSc2nnc(CNC(=O)COc3ccc(Cl)cc3)o2)c(OC)c1 | 2.1 | 9 | -5 | 16 | 5 | 4
C=CCn1c2ccccc2n2nc(C)c(=O)nc12 | 0.29 | 10 | -4 | 2 | 38* | -3
CCOC(=O)CC(NS(=O)(=O)Cc1ccccc1)c1ccc(C)cc1 (stereo not given) | -0.12 | nt | nt | nt | 11 | -1
Cc1cc(C)nc(NC(=O)/C=C/c2cccs2)c1 | -0.91 | 12 | -14 | nt | 4 | -3
CCOc1ccccc1OCCCOc1ccc(C)cc1Br | 0.16 | 0 | 2 | nt | 33* | 0
COc1cccc(CNC(=O)c2nnn(-c3ccc(OC(F)(F)F)cc3)c2N)c1 | -0.59 | -7 | 6 | 18 | 7 | 3
CC1CCc2nc3sc4c(c3c(N)c2C1)CCCC4 (stereo not given) | 0.36 | nt | nt | nt | 7 | -2
O=C(Nc1cccc([N+](=O)[O-])c1)c1[nH]ncc1Cl | 0.35 | nt | nt | nt | 19 | 6.1*
Cc1nn(C)c(C)c1S(=O)(=O)N1CCCC(C(=O)NCC2COc3ccccc3O2)C1 (stereo not given) | 1.2 | -32 | 32 | 6 | 6 | -2
Cc1cc(C)c(C)c(S(=O)(=O)NCc2ccco2)c1C | -0.98 | 4 | -4 | 24 | 3 | -1
COc1ccc(OC)c2c(C)cc(N3CCN(C(=O)c4ccc(Cl)cc4)CC3)nc12 | -1.9 | 16 | -20 | -16 | 56* | -4
CCCCOc1ccc(C2OC34CCCCC3C(C#N)(C#N)C2(C#N)C(=N)O4)cc1 (stereo not given) | -0.28 | 8 | -12 | -20 | 3 | -2
Cn1c(-c2sc3ccccc3c2Cl)n[nH]c1=S | -1.4 | -4 | 3 | 13 | 4 | -1
COc1ccc(-c2cc3nc(-c4ccccc4)cc(N4CCC5(CC4)OCCO5)n3n2)cc1 | -1.5 | 9 | -8 | 2 | 12 | 9.0*
C=CCn1c(=NC(=O)c2ccccc2[N+](=O)[O-])sc2cc(S(C)(=O)=O)ccc21 | -0.94 | nt | nt | nt | 15 | -2
Cc1cccc(C(=O)O/N=C/c2c(N3CCOCC3)n(C)c3ccccc23)c1 | -1.3 | 9 | -6 | nt | 32* | -5
O=C(Cc1ccccc1)Nc1nc2ccccc2s1 | -0.95 | 11 | -6 | 9 | 52* | -2
COC(=O)CNC(=O)c1c(-c2ccccc2Cl)noc1C | 0.76 | -5 | 5 | -6 | 5 | -1
SMILES | SDO1 yeast rescue | sEH act | sEH inhibitor | MRP reversal | Measles CPE | MRP-1 activ
CCCn1c(N2CCN(CC(=O)NCc3cccs3)CC2)nc2ccccc21 | 1.2 | -1 | -1 | -19 | 61* | -3
O=C(CCSc1ccc(Cl)cc1)N1CCN(c2ncccn2)CC1 | -1 | -4 | 4 | 5 | 10 | 0
CCC(Sc1nccn1C)C(=O)Nc1nnc(C)s1 (stereo not given) | 1.1 | -4 | 3 | 1 | 10 | 7.3*
CCn1c(SCC(=O)N2CCN(c3ccc(F)cc3)CC2)nnc1-c1ccncc1 | 0.29 | 3 | -6 | -2 | 16 | -1
C/C(=N/OCO/N=C(/C)c1ccc(F)cc1)c1ccc(F)cc1 | -0.99 | nt | nt | nt | 29* | -2
CCCCOC(=O)Nc1ccc(C(C)C)cc1 | 0.25 | -3 | 6 | -1 | 7 | 6.0*
CCOC(=O)C1CCCN(C(=O)CNC(=O)Cn2ccc3ccccc3c2=O)C1 (stereo not given) | 0.59 | nt | nt | -6 | 6 | -1
Cc1cc(C)n(-c2nc3ccccc3nc2Nc2ccc3c(c2)OCO3)n1 | -0.93 | nt | nt | 10 | 42* | 4
O=C1N=C(c2ccccc2)S/C1=C\c1cccs1 | -1.3 | -8 | 4 | -12 | 5 | 6.7*
Clc1ccc(Nc2ncn[nH]2)cc1 | 1.7 | 1 | -2 | nt | 12 | 0
CC(=O)NCc1cccc(CNC(C)=O)n1 | 0.14 | -8 | 8 | -5 | 10 | 0
COC(=O)[C@@]1(Cc2ccc(F)cc2)[C@H]2c3cc(C(=O)N(C)C)n(C[C@H](O)CO)c3C[C@H]2CN1C(=O)c1ccccc1 | -0.16 | nt | nt | nt | 27 | -1
CC(C)NS(=O)(=O)c1ccc(OCC(=O)N2CCCC2)cc1 | 0.82 | -7 | 11 | 6 | 3 | 0
CCOc1ccc(-c2nnc(NC(=O)c3ccc(OCC(C)C)c(OC)c3)o2)cc1 | -0.85 | nt | nt | -23 | 41* | -4
CCc1ccc(NC(=O)Nc2ccc3c(c2)N(C)C(=O)CS3)cc1 | -1.3 | -91 | 91* | -20 | 1 | -2
Cc1cnc(NC(=O)c2sc3ccccc3c2Cl)s1 | -0.23 | nt | nt | nt | 7 | -2
CCN(CC)S(=O)(=O)c1ccc(Cl)c(NC(=O)COC(=O)/C=C/c2ccc(O)c(OC)c2)c1 | -0.05 | nt | nt | nt | 3 | -2
CCC(=O)N1CCc2cc(S(=O)(=O)N3CCc4ccccc4C3)ccc21 | -0.16 | 17 | -16 | 7 | 28* | 0
Cc1ccc2nc(SCC(=O)Nc3ccc(F)c([N+](=O)[O-])c3)[nH]c2c1 | -1.1 | nt | nt | nt | 19 | -4
CN(C(=O)c1ccncc1)c1nnc(-c2cnccn2)s1 | 0.23 | 4 | -3 | -12 | 32* | -2
CCc1nn2c(N)c(/C=C3\C=Nc4ccccc43)c(=O)nc2s1 | 0.83 | nt | nt | nt | 9 | 8.2*
CCCN(CCC)c1nc2ccccc2n2c(C)nnc12 | -1.7 | 5 | -2 | 2 | 44* | -2
O=C1c2ccsc2SCCN1Cc1ccc(Cl)cc1Cl | -1.7 | 1 | -4 | 22 | 3 | -4
Cc1occc1C(=O)NNC1=CC(=O)CC(C)(C)C1 | 1.5 | nt | nt | nt | 6 | 0
CC1(C)C(=O)OC(c2cccs2)C(C)(C)C1=O (stereo not given) | 0.93 | -8 | 9 | 8 | 20 | -1
